Screening data (PubChem BioAssay)
mcGAS RapidFire: blocks mouse cGAS cGAMP production; recombinant mouse cGAS, cGAMP by RapidFire MS; inhibition, % at 12.5 µM; 130,000 tested, 0.18% active; AID 1259397;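 active = inhibition of cGAS enzyme activity at or above 60%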;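 also: enzyme stimulated by 45 bp dsDNA with ATP and GTP substrates; cGAMP share of summed cGAMP plus half ATP and half GTP signals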
Target sequence (Q8C6L5 whole entry, looked up): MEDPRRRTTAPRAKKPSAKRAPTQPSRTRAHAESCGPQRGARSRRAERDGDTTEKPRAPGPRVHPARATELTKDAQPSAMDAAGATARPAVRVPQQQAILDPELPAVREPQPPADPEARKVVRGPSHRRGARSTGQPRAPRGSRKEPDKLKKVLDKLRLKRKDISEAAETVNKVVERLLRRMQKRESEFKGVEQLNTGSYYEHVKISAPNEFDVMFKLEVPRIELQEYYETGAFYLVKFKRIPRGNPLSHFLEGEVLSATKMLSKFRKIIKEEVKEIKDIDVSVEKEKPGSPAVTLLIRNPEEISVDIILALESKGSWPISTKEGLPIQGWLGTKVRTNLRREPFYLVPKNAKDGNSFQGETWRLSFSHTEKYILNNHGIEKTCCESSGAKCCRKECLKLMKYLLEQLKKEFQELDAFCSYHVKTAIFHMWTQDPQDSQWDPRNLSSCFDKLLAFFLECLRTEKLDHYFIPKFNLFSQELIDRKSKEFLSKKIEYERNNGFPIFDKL
Of the large screens only hits and unclear results are named; the others gave an inactive call; ! = not confirmed by another sample. The entries come from a sample that favours hits as a whole.

C/C(=N/Nc1nc(Cl)c(C#N)c(Cl)c1Cl)c1ccc(N)cc1	none
CC1Cc2ccccc2N1C(=O)c1ccc(S(=O)(=O)NC2CC2)o1 (configuration not stated)	none
S=c1nccc(-c2ccccc2)[nH]1	mcGAS RapidFire 74
O=C(Nc1cccc(-n2cccn2)c1)C1CCCN(Cc2ccc3c(c2)CCO3)C1 (configuration not stated)	none
CCn1c(C)cc(O)c(C(c2cccs2)N2CCC(C)CC2)c1=O (configuration not stated)	none
Cn1nnc2c(SCc3cccc4ccccc34)ncnc21	none
O=S1(=O)c2cccc3cccc(c23)N1Cc1cccc2ccccc12	none
CN(CCOc1ccccc1)C(=O)c1cc2ccccc2oc1=O	none
C=CCn1c(=O)c2c(nc3n2CCCN3c2ccccc2)n(C)c1=O	none
O=c1c2cnc3ncnn3c2ccn1-c1ccc(Br)cc1	none
CC(C)C1CN(C(=O)C2CCC(O)CC2)CCCN1Cc1ccc(F)cc1 (configuration not stated)	none
CN1CCC(N(Cc2ccccc2)C(=O)Nc2ccc(NC(=O)C3CC3)cc2)CC1	none
Cc1ccc2c(c1)c(CNC(=O)CCc1c(C)nn(C)c1C)nn2C	none
O=c1c(-c2ccc(O)cc2)coc2cc(O)ccc12	none
Cc1[nH]n(-c2nc3ccccc3[nH]2)c(=O)c1C1OC(=O)c2ccccc21 (configuration not stated)	mcGAS RapidFire 99
COc1coc(C(=O)Nc2nnc(C)s2)cc1=O	mcGAS RapidFire 70
CC[n+]1c(-c2ccccc2)c2cc(N)ccc2c2ccc(N)cc21	mcGAS RapidFire 97!
Cc1ccc(N2CC(CNS(=O)(=O)N(C)C)CC2=O)cc1 (configuration not stated)	none
O=C(CCc1nc2ccccc2[nH]1)N1CCc2c(ncnc2N2CCOCC2)C1	none
O=S(=O)(CC1CCCO1)Nc1ccc(N2CCCC2)c(Cl)c1 (configuration not stated)	none
O=C(Cc1ccc(C(F)(F)F)cc1)Nc1ncccc1O	none
CCC(CN)Oc1ccccc1Cl (configuration not stated)	none
Cc1c(C(=O)NCCC#N)sc(=O)n1Cc1cccc(F)c1	none
COc1c(Cl)cc(C(=O)NCCn2cccc2)cc1Cl	none
Fc1ccc(-c2nnc(CON=Cc3ccc(Cl)c(Cl)c3)o2)cc1	none
O=C1NC(=O)C2C1Sc1[nH]c(=O)sc1C2c1ccco1 (configuration not stated)	mcGAS RapidFire 89
O=C(Nc1nnc(C2CC2)s1)c1cccs1	none
CCCN1C(=O)C(CCC(=O)NCCc2cccs2)NC(=O)c2ccccc21 (configuration not stated)	none
O=C1C2Sc3[nH]c(=O)sc3C(c3ccc(O)cc3)C2C(=O)N1c1ccc(Cl)cc1 (configuration not stated)	none
C=C1C2(C(=O)NCc3ccc(C)cc3)CCC(C2)C1(C)C (configuration not stated)	none
N#CC(=C(O)CSc1nc2ccccc2o1)c1nc2ccccc2[nH]1	none
Cc1ncsc1CN(C)C(=O)C(C)(C)c1cccc(Cl)c1	none
COc1ccccc1C(C)NC(=O)C(C)N1CCN(CCO)CC1 (configuration not stated)	none
Cc1cc(C)c2c(CC(=O)N[C@@H]3C[C@@H](CO)N(C)C3)coc2c1C	none
O=S(=O)(NC1CCCC1)c1ccc(Cl)c(C(F)(F)F)c1	none
O=C(c1cccs1)c1cccs1	none
O=C(O)CN1C(=O)/C(=C2/C(=O)N(CC(=O)O)c3ccccc32)SC1=S	none
C=CCn1c(=O)c2c(nc3n(CCCN4CCOCC4)c(C)cn23)n(C)c1=O	none
CCn1c(C)cc(O)c(C(c2cccs2)N2CCCCC2)c1=O (configuration not stated)	mcGAS RapidFire 63
N#Cc1cccc(S(=O)(=O)Nc2c(F)cccc2N2CCCC2)c1	none
COCCN(Cc1ccco1)S(=O)(=O)Cc1cccc(C)c1	mcGAS RapidFire 89
CCOC(=O)C1=C(C)NC(=O)C(C#N)C1c1ccc([N+](=O)[O-])cc1 (configuration not stated)	none
Cc1nnc(SCCNC(=O)Cc2cnc3c(C)cccn23)s1	none
O=c1c(O)c(-c2ccc(O)cc2)oc2cc(O)cc(O)c12	none
CC(=O)NCC1CCN(C(=O)c2cc(Cl)c(Cl)n2C)CC1	none
Oc1c(Br)cc(C=NNc2ccccn2)cc1Br	mcGAS RapidFire 74
CCN(CC)C(=S)SC(C)C(=O)NC1CC1 (configuration not stated)	none
COc1ccc(CN(C)Cn2[nH]c(-c3ccc(C)cc3)nc2=S)c(OC)c1OC	none
COc1cccc(-c2cc(C(=O)N(CCC(=O)NCCC3CCCN3C)CC(C)C)no2)c1 (configuration not stated)	none
O=C(CSC1=NCCS1)N(C1CCCCC1)C1CCS(=O)(=O)C1 (configuration not stated)	none
NC(=O)n1c(O)c(C(=O)c2cccs2)c2cc(Cl)ccc21	mcGAS RapidFire 70
CCN(CC)C(CNS(=O)(=O)c1ccccc1)c1ccccc1Cl (configuration not stated)	none
CC(=O)OC[C@H]1O[C@@H](SC(=S)N(C)C)[C@H](OC(C)=O)[C@@H](OC(C)=O)[C@@H]1OC(C)=O	none
CC(C)=NNc1nc(Cl)c(C#N)c(Cl)c1Cl	mcGAS RapidFire 75
COc1coc(C(=O)Nc2nc(C)cs2)cc1=O	none
Cc1ccccc1C(=O)O/N=C1/C(=O)c2ccccc2-c2ccccc21	mcGAS RapidFire 70
COc1c(Cl)ccc(Cl)c1C(=O)O	mcGAS RapidFire 98
Cc1onc(-c2c(F)cccc2Cl)c1C(=O)OCC(=O)N1CCOCC1	none
O=C(O)/C=C/c1nc(-c2ccc(Cl)cc2)n2ccccc12	none
CCCc1noc(C(C)N2CCCN(C(=O)c3ccccc3Cl)CC2)n1 (configuration not stated)	mcGAS RapidFire 76
CCC1=NN2C(=N)/C(=C/c3cccs3)C(=O)N=C2S1	mcGAS RapidFire 97
N#CCCCCS(=O)(=O)Nc1ccc(N2CCCC2)c(F)c1	mcGAS RapidFire 63
COc1cc(OC)c2cc3c(nc2c1)CC(C)(C)CC3=O	none
O=C(CCCn1nnnc1CN1CCOCC1)N1CCCCC1CCn1cccn1 (configuration not stated)	none
O=C1CCN(c2nc(-c3ccccc3)nc3c2CCNC3)CCN1	none
CSc1nc2nc(C)c(CC(=O)O)c(C)n2n1	none
Cc1cc(NN=Cc2ccccn2)nc2ccccc12	none
O=c1ccccn1CCN1CCc2ccccc21	none
Cc1ccc(C=Cc2sc3ccccc3[n+]2CCCS(=O)(=O)O)cc1	mcGAS RapidFire 86
CC(C)c1cc(C2CCN(C(=O)C3=NN(C)C(=O)CC3)CC2)[nH]n1	mcGAS RapidFire 78
COc1cc(/C=N\Nc2ncnc3nc[nH]c23)cc(Br)c1O	none
CCn1c(C2CCCNC2)nn(Cc2cc(=O)n3cc(C)sc3n2)c1=O (configuration not stated)	none
NC(=S)NN=Cc1c[nH]c2ccccc12	none
CC(=O)c1cc(CC(=O)NC2CCCc3c2cnn3-c2ccc(F)cc2F)cs1 (configuration not stated)	none
CC(C)c1nn(CC(=O)N(C)c2ccccc2)c(=O)c2c1cnn2-c1ccc(F)cc1	none
COCCS(=O)(=O)N(Cc1ccco1)c1ccc(F)cc1F	none
O=C1Nc2ccc(Br)cc2C1=c1sc2nc3ccccc3n2c1=O	none
C=CCN(Cn1nc(C2CCS(=O)(=O)C2)n(C)c1=S)C1CCCC1 (configuration not stated)	none
CCCC1C(C#N)C(=N)SC(=N)C1C#N (configuration not stated)	none
O=C1CC2(CCCCCC2)C(=O)N1c1ccccc1Cl	none
